From PubChem BioAssay AID1159580 (chemical genetic matrix, 2015)
Values joined by “and” are separate entries in the source; they are usually repeats but may differ in a detail not shown here. Identical values can stand only once. Among all 5,500 compounds or so, about 2,000 (36%) were called active. Roughly 18% stayed inconclusive and do not appear here. Rule as the data show it: active = normalized growth mostly below about 0.91 (no sharp cut-off); inconclusive = no clear call, values can overlap the other calls; inactive = mostly above about 0.92. The list shows a part of the results.

Assay: chemical genetic growth profiling, strain panel (AID 1159580);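 also: tested at 20 µM; growth read once vehicle control cultures reached saturation at 30 °C; 1 = growth at the plate median or of vehicle wells; lower values mean less growth of the strain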
Details: S. cerevisiae deletion strains, growth OD

Measured: normalized growth

CC(C)N(CCC(C(N)=O)(c1ccccc1)c1ccccn1)C(C)C (stereo unspecified)
active: locus YAL021C, strain ccr4, hits give low values 0.0708 | locus YAL026C, strain drs2, hits give low values 0.0629 | locus YAL030W, strain snc1, hits give low values 0.233 | locus YBL061C, strain skt5, hits give low values 0.15 | locus YBR009C, strain hhf1, hits give low values 0.103 | locus YBR023C, strain chs3, hits give low values 0.171 | locus YBR171W, strain sec66, hits give low values 0.0831 | locus YBR231C, strain swc5, hits give low values 0.0926 | locus YBR279W, strain paf1, hits give low values 0.0794 | locus YCL011C, strain gbp2, hits give low values 0.062 | locus YCL016C, strain dcc1, hits give low values 0.251 | locus YCL061C, strain MRC1, hits give low values 0.0703 | locus YCL069W, strain vba3, hits give low values 0.0939 | locus YCR088W, strain abp1, hits give low values 0.0673 | locus YDL040C, strain nat1, hits give low values 0.471 | locus YDR001C, strain nth1, hits give low values 0.0635 | locus YDR069C, strain doa4, hits give low values 0.0647 | locus YDR137W, strain rgp1, hits give low values 0.0968 | locus YDR159W, strain sac3, hits give low values 0.388 | locus YDR195W, strain ref2 0.12 | locus YDR297W, strain sur2, hits give low values 0.0705 | locus YDR334W, strain swr1, hits give low values 0.0666 | locus YDR335W, strain msn5, hits give low values 0.0613 | locus YDR392W, strain spt3, hits give low values 0.112 | locus YEL003W, strain gim4, hits give low values 0.0565 | locus YEL037C, strain rad23, hits give low values 0.0584 | locus YEL061C, strain CIN8 (second series), hits give low values 0.0634 | locus YER015W, strain faa2, hits give low values 0.0627 | locus YER016W, strain bim1, hits give low values 0.0943 | locus YER111C, strain swi4, hits give low values 0.082 | locus YER155C, strain BEM2 (second series), hits give low values 0.1 | locus YFR010W, strain ubp6, hits give low values 0.0698 | locus YGL167C, strain pmr1, hits give low values 0.563 | locus YGL173C, strain kem1, hits give low values 0.114 | locus YGL227W, strain vid30, hits give low values 0.0631 | locus YGL240W, strain doc1, hits give low values 0.129 | locus YGL253W, strain hxk2, hits give low values 0.0581 | locus YHR013C, strain ard1, hits give low values 0.114 | locus YHR027C, strain rpn1, hits give low values 0.0639 | locus YHR142W, strain chs7, hits give low values 0.0788 | locus YJL092W, strain hpr5, hits give low values 0.0644 | locus YJL095W, strain BCK1 (second series), hits give low values 0.17 | locus YJL115W, strain asf1, hits give low values 0.0925 | locus YJL129C, strain trk1, hits give low values 0.0869 | locus YJL154C, strain vps35, hits give low values 0.0659 | locus YJL164C, strain tpk1, hits give low values 0.13 | locus YJL166W, strain qcr8, hits give low values 0.0729 | locus YJL187C, strain SWE1, hits give low values 0.468 | locus YKL160W, strain elf1, hits give low values 0.139 | locus YKR026C, strain gcn3, hits give low values 0.441 | locus YKR091W, strain srl3, hits give low values 0.559 | locus YLL001W, strain dnm1, hits give low values 0.0623 | locus YLL026W, hits give low values 0.0653 | locus YLL041C, strain sdh2, hits give low values 0.411 | locus YLR027C, strain aat2, hits give low values 0.0601 | locus YLR221C, strain rsa3, hits give low values 0.0673 | locus YLR258W, strain gsy2, hits give low values 0.0927 | locus YLR262C, strain YPT6 (second series), hits give low values 0.0974 | locus YLR320W, strain mms22, hits give low values 0.104 | locus YLR342W, strain FKS1, hits give low values 0.0913 | locus YLR357W, strain rsc2, hits give low values 0.133 | locus YLR370C, strain arc18, hits give low values 0.0613 | locus YLR384C, strain iki3, hits give low values 0.0647 | locus YML120C, strain ndi1, hits give low values 0.0595 | locus YMR058W, strain fet3, hits give low values 0.0623 | locus YMR125W, strain sto1, hits give low values 0.309 | locus YMR129W, hits give low values 0.0614 | locus YMR205C, strain PFK2, hits give low values 0.193 | locus YMR231W, strain pep5, hits give low values 0.095 | locus YNL071W, strain lat1, hits give low values 0.0658 | locus YNL209W, strain ssb2, hits give low values 0.0612 | locus YNL248C, strain rpa49, hits give low values 0.0783 | locus YNL322C, strain KRE1 (second series), hits give low values 0.0713 | locus YNR049C, strain mso1, hits give low values 0.0601 | locus YOR001W, strain rrp6, hits give low values 0.0692 | locus YOR070C, strain gyp1, hits give low values 0.0654 | locus YOR080W, strain dia2, hits give low values 0.0699 | locus YOR083W, strain WHI5, hits give low values 0.227 | locus YOR106W, strain vam3, hits give low values 0.0676 | locus YOR265W, strain rbl2, hits give low values 0.0664 | locus YOR270C, strain vph1, hits give low values 0.0928 | locus YOR290C, strain snf2, hits give low values 0.0671 | locus YPL051W, strain arl3, hits give low values 0.0788 | locus YPL078C, strain atp4, hits give low values 0.0695 | locus YPL106C, strain sse1, hits give low values 0.117 | locus YPL240C, strain hsp82, hits give low values 0.278
inactive: locus YAL013W, strain DEP1, hits give low values 0.959 | locus YAL040C, strain CLN3, hits give low values 0.969 and 1.02 | locus YBR021W, strain FUR4, hits give low values 0.984 | locus YBR229C, strain ROT2, hits give low values 0.998 | locus YCL029C, strain bik1, hits give low values 0.963 | locus YCL061C, strain MRC1 (second series), hits give low values 0.993 and 1.01 | locus YDL005C, strain med2, hits give low values 0.937 | locus YDL035C, strain GPR1, hits give low values 1.04 | locus YDL074C, strain BRE1, hits give low values 0.976 | locus YDL101C, strain DUN1, hits give low values 0.988 | locus YDL185W, strain tfp1, hits give low values 0.971 | locus YDL192W, strain arf1, hits give low values 0.995 | locus YDR101C, strain arx1, hits give low values 0.983 | locus YDR150W, strain NUM1, hits give low values 0.989 and 1 and 1.01 | locus YDR162C, strain NBP2, hits give low values 1.01 | locus YDR318W, strain mcm21, hits give low values 0.998 | locus YDR363W, strain ESC2, hits give low values 0.982 and 0.999 | locus YDR388W, hits give low values 0.99 | locus YDR502C, strain sam2, hits give low values 0.992 | locus YEL061C, strain CIN8, hits give low values 0.996 | locus YER002W, strain NOP16, hits give low values 0.995 and 1 | locus YER110C, hits give low values 0.977 | locus YER155C, strain BEM2, hits give low values 0.989 | locus YER167W, strain BCK2, hits give low values 0.986 | locus YGL078C, strain dbp3, hits give low values 0.99 | locus YGL086W, strain mad1, hits give low values 1 | locus YGL248W, strain PDE1, hits give low values 0.98 | locus YGR078C, strain PAC10, hits give low values 0.99 and 1.04 | locus YGR135W, strain pre9, hits give low values 0.952 | locus YGR252W, strain gcn5, hits give low values 0.997 | locus YHR030C, strain SLT2, hits give low values 0.997 and 1 | locus YHR079C, strain IRE1 (second series), hits give low values 0.995 | locus YHR079C, strain IRE1, hits give low values 0.968 | locus YHR094C, strain hxt1, hits give low values 0.976 | locus YHR129C, strain ARP1, hits give low values 0.999 | locus YHR200W, strain rpn10, hits give low values 0.999 | locus YIL066C, strain RNR3, hits give low values 0.992 | locus YIL073C, strain SPO22, hits give low values 0.912 | locus YIL125W, strain kgd1, hits give low values 1 | locus YIR030C, strain dcg1, hits give low values 0.973 | locus YJL095W, strain BCK1, hits give low values 0.966 and 1.01 | locus YJL134W, strain LCB3, hits give low values 0.998 | locus YJL168C, strain set2, hits give low values 0.996 | locus YJL187C, strain SWE1 (second series), hits give low values 0.977 | locus YJR043C, strain POL32, hits give low values 1.05 | locus YJR066W, strain TOR1, hits give low values 0.994 | locus YJR075W, strain HOC1, hits give low values 1.02 | locus YKL009W, strain mrt4, hits give low values 0.97 | locus YKL068W, hits give low values 0.98 | locus YKL085W, strain MDH1 (second series), hits give low values 0.988 | locus YKL085W, strain MDH1, hits give low values 0.988 | locus YKR001C, strain vps1, hits give low values 0.988 | locus YLR039C, strain RIC1, hits give low values 0.972 | locus YLR058C, strain SHM2, hits give low values 0.979 | locus YLR102C, strain apc9, hits give low values 0.987 | locus YLR113W, strain HOG1, hits give low values 1.06 | locus YLR262C, strain YPT6, hits give low values 0.963 | locus YLR268W, strain sec22, hits give low values 0.999 | locus YLR330W, strain CHS5, hits give low values 0.989 | locus YLR342W, strain FKS1 (second series), hits give low values 1.02 | locus YLR371W, strain rom2, hits give low values 0.997 | locus YLR418C, strain cdc73, hits give low values 0.967 | locus YML016C, strain PPZ1, hits give low values 0.997 | locus YML032C, strain rad52, hits give low values 1.01 | locus YML124C, strain tub3, hits give low values 0.994 | locus YMR078C, strain ctf18, hits give low values 0.978 | locus YMR223W, strain ubp8, hits give low values 0.978 | locus YMR263W, strain SAP30, hits give low values 0.991 | locus YMR307W, strain GAS1, hits give low values 1.01 and 0.995 and 1.02 | locus YNL067W, strain RPL9B, hits give low values 0.973 | locus YNL128W, strain TEP1, hits give low values 1.02 and 0.999 | locus YNL153C, strain GIM3, hits give low values 0.983 and 1.03 | locus YNL175C, strain NOP13, hits give low values 0.978 and 1.02 | locus YNL183C, strain NPR1, hits give low values 1 | locus YNL197C, strain WHI3, hits give low values 1.01 and 0.977 | locus YNL224C, strain SQS1, hits give low values 0.978 and 1.01 | locus YNL233W, strain BNI4, hits give low values 0.972 | locus YNL250W, strain rad50, hits give low values 1.01 | locus YNL271C, strain bni1, hits give low values 0.996 | locus YNL298W, strain CLA4, hits give low values 0.997 | locus YNL307C, strain MCK1, hits give low values 0.999 | locus YNL322C, strain KRE1, hits give low values 0.977 and 1.02 | locus YNR052C, strain pop2, hits give low values 0.997 | locus YOL012C, strain htz1 0.863 | locus YOL147C, strain pex11, hits give low values 0.984 | locus YOR061W, strain CKA2, hits give low values 0.998 | locus YOR069W, strain VPS5, hits give low values 0.996 | locus YOR083W, strain WHI5 (second series), hits give low values 1 and 0.957 | locus YOR136W, strain idh2, hits give low values 1.01 | locus YOR144C, strain elg1, hits give low values 0.996 | locus YOR184W, strain ser1, hits give low values 0.995 | locus YOR231W, strain MKK1, hits give low values 1.02 | locus YOR316C, strain cot1, hits give low values 1 | locus YPL241C, strain CIN2, hits give low values 0.995 and 1.01 | locus YPL256C, strain CLN2, hits give low values 0.991 | locus YPR119W, strain clb2, hits give low values 0.997 | locus YPR141C, strain kar3, hits give low values 0.962 | locus YPR163C, strain tif3, hits give low values 0.989 | locus YPR167C, strain met16, hits give low values 1.01 | strain wtn01, hits give low values 0.996
